# Measured values as given in PubChem BioAssay (EPA / NIEHS).
# Results filed as inconclusive are left out. Active and inactive are the calls of the source. Rule for the calls: active = hit-call score of the fitted dose curve at least 0.9, where 1 is the maximum; inconclusive = response in the unintended direction; inactive = score below 0.9.
# Molecular target: Cellular tumor antigen p53 (Homo sapiens) (UniProt P04637)
# Assay: TOX21_p53_BLA_p4_ratio: Tox21 HCT-116 p53 Agonism Beta-lactamase Assay, Ratio, Phase 4 (AID 2283601)
# In short: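 HCT116 cells carrying an inducible beta-lactamase reporter were plated at 4000 cells/well, rested 5 h, then exposed to compounds in DMSO (217-fold dilution) for 16 h at 37C. CCF4-AM substrate was loaded 2 h at room temperature; 460/530 nm emission ratio scored gain-of-signal versus DMSO.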
# Chain of Cellular tumor antigen p53 (Homo sapiens) (P04637 whole entry, looked up): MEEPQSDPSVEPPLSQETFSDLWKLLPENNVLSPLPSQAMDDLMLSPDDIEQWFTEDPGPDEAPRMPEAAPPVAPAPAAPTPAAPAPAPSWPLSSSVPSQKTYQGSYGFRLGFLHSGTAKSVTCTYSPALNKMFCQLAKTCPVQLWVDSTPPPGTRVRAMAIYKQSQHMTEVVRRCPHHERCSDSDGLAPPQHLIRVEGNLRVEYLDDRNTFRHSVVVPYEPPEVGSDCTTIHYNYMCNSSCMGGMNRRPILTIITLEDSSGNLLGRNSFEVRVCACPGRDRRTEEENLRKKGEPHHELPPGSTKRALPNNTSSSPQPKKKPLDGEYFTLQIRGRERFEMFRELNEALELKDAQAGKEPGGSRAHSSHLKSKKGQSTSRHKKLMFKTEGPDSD
row,Structure (SMILES),outcome
1,[O]=[Bi][O][Bi]=[O],inactive
2,O=C(O)CC(=O)O,inactive
3,Cc1cc(OI)c(C(C)C)cc1-c1cc(C(C)C)c(OI)cc1C,inactive
4,O=C(NCCCN1CCOCC1)c1ccc(Cl)cc1,inactive
5,CO/N=C(\C(=O)N[C@@H]1C(=O)N2C(C(=O)O)=C(C[N+]3(C)CCCC3)CS[C@H]12)c1csc(N)n1,inactive
6,O=C(c1ccccc1)C1(O)CCCCC1,inactive
7,N=C(N)c1ccccc1,inactive
8,C=CC(=O)OCC1CCCO1 (stereo not drawn),inactive
9,CCOC(=O)C1=C[C@]2(CC)CCCN3CCc4c(n1c1ccccc41)[C@@H]32,inactive
10,CCCCCO,inactive
11,COc1ccc(CN(CCN(C)C)c2ncccn2)cc1,inactive
12,C[C@@H](N)C(=O)O,inactive
13,CC(CN(C)C)CN1c2ccccc2S(=O)(=O)c2ccccc21 (stereo not drawn),inactive
14,C#CC(O)CCCCC (stereo not drawn),inactive
15,Cc1cccc(C)c1OCC(C)N (stereo not drawn),inactive
16,O=C(O)CCCCCCC(=O)O,inactive
17,CC1(C)S[C@@H]2[C@H](NC(=O)Cc3ccccc3)C(=O)N2[C@H]1C(=O)O,inactive
18,C#C[C@]1(O)CC[C@H]2[C@@H]3CCC4=CC(=O)CC[C@@H]4[C@H]3C(=C)C[C@@]21CC,inactive
19,O=C1OC(OC(=O)c2cccnc2Nc2cccc(C(F)(F)F)c2)c2ccccc21 (stereo not drawn),inactive
20,Nc1nc2c(ncn2COCCO)c(=O)[nH]1,inactive
21,Nc1nc(N)nc(-c2cc(Cl)ccc2Cl)n1,inactive
22,O=C(O)[C@H]1CN(C/C=C/P(=O)(O)O)CCN1,inactive
23,COC(=O)Nc1nc2ccc(C(=O)c3ccccc3)cc2[nH]1,inactive
